Assay results taken from PubChem BioAssay.

Biological target: Tumor necrosis factor receptor superfamily member 10B (Homo sapiens) (UniProt O14763)
Assay: viability loss of caspase-8 NB7 cells with TRAIL – with/without TRAIL, luminescence panel, confirmation (AID 651596)
Conditions: NB7 neuroblastoma + caspase-8, TRAIL sensitization, NB7 Caspase-8, with TRAIL, mean of runs, at 10 µM, stronger effect = higher value

Tumor necrosis factor receptor superfamily member 10B (Homo sapiens), sequence (O14763 whole entry, looked up): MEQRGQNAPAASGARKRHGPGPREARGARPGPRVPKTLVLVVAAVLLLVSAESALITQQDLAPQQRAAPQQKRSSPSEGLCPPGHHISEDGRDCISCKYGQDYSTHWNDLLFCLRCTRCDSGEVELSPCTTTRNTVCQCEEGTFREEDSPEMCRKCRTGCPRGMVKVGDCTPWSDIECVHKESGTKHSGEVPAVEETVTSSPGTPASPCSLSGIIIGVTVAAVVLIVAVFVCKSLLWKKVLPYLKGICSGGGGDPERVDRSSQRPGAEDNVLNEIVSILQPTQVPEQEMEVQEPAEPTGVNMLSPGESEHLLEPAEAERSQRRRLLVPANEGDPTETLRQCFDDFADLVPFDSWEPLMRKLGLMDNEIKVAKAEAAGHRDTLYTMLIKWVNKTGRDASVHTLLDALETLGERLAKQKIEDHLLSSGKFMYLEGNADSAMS

SMILES	activity [%]
O=C(NNc1nc(=O)c2cccnc2s1)c1ccccc1O	45.7
O=C(CCl)Nc1cccc(Oc2ccccc2)c1	97.7
Oc1cc(NCc2ccc(F)cc2)cc2cccnc12	36.8
O=C(Nc1nsc(-c2ccccc2)n1)c1cccs1	56.6
O=C(NC(=S)Nc1nc2ccc(F)cc2s1)c1ccco1	85.3
Cc1ccccc1-c1nnc(SCC(=O)Nc2cccnc2Cl)o1	68.8
Cc1ccc(-c2nc(NC(=O)c3nn(C)cc3[N+](=O)[O-])sc2C)cc1	97.6
CCC(=O)N1CCN(c2ccc(NC(=O)c3cc4ccccc4o3)cc2Cl)CC1	79.6
Cc1ccc2nc(-c3ccc(NC(=O)COC(=O)c4cncc(Br)c4)cc3)sc2c1	60.7
C(=Cc1c[nH]c2ccccc12)c1ccc2ccccc2n1	61.1
N=NC(=O)c1ccccc1Nc1c(O)[nH]c2ccccc12	93.5
Cc1nn(-c2ccccc2)c(C)c1/C=N/NC(=O)c1cc(-c2ccc(Cl)s2)[nH]n1	70.1
Cc1ccc(-c2nc3ccccc3[nH]2)s1	58.9
CCN1CCN(CCNC(=O)c2ccc3c(c2)N(Cc2ccc(F)cc2)C(=O)/C(=C/c2ccccc2)S3)CC1	53.4
CCc1nnc(NC(=O)CSc2nc3c(cc2C#N)CCC3)s1	73.7
O=C(Nc1ccccc1C(=O)N/N=C/c1ccncc1)c1ccccc1	91.7
CC1CCC(C(C)C)C(OC(=O)Cn2c(-c3ccc(Cl)cc3)[n+](C)c3ccccc32)C1 (stereo not given)	76.7
CCOc1ccc(C(=O)Nc2ccc3[nH]ncc3c2)cc1	82.6
COC(=O)c1ccc2nc(NC(=O)C(C)(C)C)sc2c1	93.2
FC(F)(F)c1cccc(-c2nc3nc(Cl)c(Cl)nc3[nH]2)c1	57.3

SMILES	activity [%]
COc1ccc(C(=O)c2c[nH]c3ccccc23)cc1	45.4
COc1ccc(C(=O)Nc2cccc(OC)c2)cc1	56.9
Cc1ccc(NC(=O)c2ccc(CSc3nnnn3C)cc2)cc1	44.9
Cc1cccc(C(=O)Nc2ccc(C(=O)Nc3ccc(O)cc3)cc2)c1	79.9
COc1cccc(-c2cc3nc(-c4ccccc4)cc(N4CCN(C(=O)c5ccoc5)CC4)n3n2)c1	82
Cc1nc(N)nc(N)c1CCCc1ccc(Cl)c(Cl)c1	69.6
O=C(/C(=C/c1ccc(Cl)cc1)c1nc2ccccc2[nH]1)c1ccccc1	84.1
CC(C)(C)c1ccc(O)c(/C=N\O)c1	60.4
COc1ccccc1C(=O)NNC(=O)c1cccc(O)c1	44.2
CC(=O)c1c(C)[nH]c(C(=O)Nc2ccc(C)cn2)c1C	75.9
Cc1cccc(-n2ncc3c(N4CCC(C)CC4)ncnc32)c1	44.7
CN(CCO)c1cc(Sc2nc3ccccc3s2)c2nonc2c1[N+](=O)[O-]	18.5
Nc1nc(CCl)nc(Nc2ccc3ccccc3c2)n1	99.1
COc1ccc2cc(CNCCOCCOCCNCc3ccc4cc(OC)ccc4c3)ccc2c1	-7.05
COc1ccc2nc(NC(=O)c3ccc([N+](=O)[O-])o3)sc2c1	37.6
OCC1OC(n2ccc3c2ncn2ncnc32)C(O)C1O (stereo not given)	93.8
COc1ccc(-c2nnc(NC(=O)c3ccco3)s2)cc1	55.4
CC(OC(=O)c1ccc(S(C)(=O)=O)c([N+](=O)[O-])c1)C(=O)NC1C2CC3CC(C2)CC1C3 (stereo not given)	77.8
COC(=O)C12OCC34C(CC5C(C)=C(O)C(=O)CC5(C)C3C(O)C1O)OC(=O)C(OC(=O)C=C(C)C)C24 (stereo not given)	91
CCCCCCCC(=O)Nc1ccc(C(=O)N/N=C/c2cccc([N+](=O)[O-])c2)cc1	69.3
